Rows were chosen to be rich in hits. Some 7.7% of all compounds tested hit in one or more screens of this group.
RE007 growth inh: qHTS Assay for Inhibitors of the HIV-1 protein Vpr; S. pombe RE007 Vpr strain, BacTiter-Glo ATP luminescence, 24 h; Potency, µM (titrated, usually from 92.2 µM), for inactives: at the top dose activity change, negative = less growth, hits mostly inhibitors; actives 0.21% (n = 360,000); AID 651644, 2012; active = well fitted falling curve with a large enough effect; inconclusive = small, poorly fitted or top-dose-only effect; inactive = no such curve, though single readings can be large or run the other way; also: potency is read from the fitted curve at half-maximal effect; nearly all actives have a fitted effect of over 50% in size
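Fission yeast RE007 carrying one integrated HIV-1 vpr copy, seeded at OD 0.01 in PMG+AL medium with 23 nL pinned compound. Grown 24 h at 30 degrees; viability read by BacTiter-Glo luminescence after 5 min.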
Sm TGR inh: qHTS Assay for the Inhibitors of Schistosoma Mansoni Peroxiredoxins; Potency, µM (titrated, usually from 114 µM), for inactives: at the highest dose activity change, negative = inhibition, usual class: inhibitors; actives 3% (n = 360,000); Schistosoma mansoni thioredoxin glutathione reductase (TGR), Q962Y6; purified TGR, DTNB reduction, TNB absorbance 405 nm; also: potency is read from the fitted curve at half-maximal effect; nearly all actives have a fitted effect of over 60% in size
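Kinetic colorimetric format: TGR-catalysed, NADPH-driven DTNB reduction monitored via TNB absorbance. Enzyme dispensed at 20 nM; compound exposure 15 min at room temperature before reaction start.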
HCMV antiviral: qHTS Assay for inhibitors of the human cytomegalovirus (HCMV); AID 1259415, 2018; activity change, negative = inhibition, % at 57.5 µM; HFF cells, HCMV-luciferase reporter, 72 h; hits give low values; actives 4.5% (n = 410,000); in the data active = activity change below about -60%; inconclusive = no clear call, values can overlap the other calls; inactive = above about -39%
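After 16 h attachment at 37C, HFF cells received test compound and HCMV-luciferase (1 PFU/cell); reporter luminescence read 72 h later, data normalized against buffer-only and known inhibitor Salinomycin.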
FBPA Giardia inh: qHTS Assay for Inhibitors of Fructose-1,6-bisphosphate Aldolase from Giardia Lamblia | actives 0.71% (n = 290,000) | Potency, µM (series often up to 59.6 µM), without a hit: at the top dose activity, negative = inhibition, actives largely listed as inhibitors | A8B2U2 | purified Giardia FBPA; also: potency is read from the fitted curve at half-maximal effect; nearly all actives have a fitted effect of over 55% in size
Target sequence (A8B2U2 whole entry, looked up): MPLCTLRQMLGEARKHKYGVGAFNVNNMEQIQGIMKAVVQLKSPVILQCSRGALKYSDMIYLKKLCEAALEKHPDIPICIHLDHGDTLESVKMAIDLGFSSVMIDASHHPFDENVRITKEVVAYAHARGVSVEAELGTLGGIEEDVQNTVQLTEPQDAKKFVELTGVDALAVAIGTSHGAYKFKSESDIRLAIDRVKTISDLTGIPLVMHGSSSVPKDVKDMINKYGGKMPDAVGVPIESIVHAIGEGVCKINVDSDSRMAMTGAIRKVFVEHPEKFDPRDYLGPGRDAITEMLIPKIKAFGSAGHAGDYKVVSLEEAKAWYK
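Giardia FBPA (40 nM reagent) was preincubated 10 min at RT with compound (up to 57.5 uM final), then substrate plus GAPDH/TPI/NAD/arsenate coupling system with diaphorase/resazurin was added; resorufin fluorescence (525/598 nm) was read after 20 min.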
FMDV inh: High Throughput Screening for Foot and Mouth Disease Virus Antivirals. FMDV antiviral cell-based qHTS. Potency, µM (series often up to 57.9 µM), for inactives: at the highest dose activity change, negative = inhibition, actives largely listed as inhibitors. actives 1.2% (n = 410,000). AID 1159524, 2015; calls by dose curve; tested in HEK293T cells; also: read-out not given here; potency is read from the fitted curve at half-maximal effect; nearly all actives have a fitted effect of over 45% in size
Tb PYK inh: qHTS of Trypanosoma Brucei Inhibitors | pyruvate kinase (Trypanosoma brucei), Q57TT1 | TbPYK enzyme, Kinase-Glo Plus ATP luminescence, 45 min | Potency, µM (series often up to 76.8 µM), without a hit: top-dose activity, negative = inhibition, most hits filed as inhibitors | actives 0.12% (n = 410,000) | AID 624173, 2012; also: potency is read from the fitted curve at half-maximal effect; nearly all actives have a fitted effect of over 50% in size
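ADP (130 uM final) triggers the TbPYK reaction after compound addition; incubation is 45 min at room temperature. Kinase-Glo Plus is then added and luminescence imaged. Normalized data are fitted to concentration-effect curves.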
* hit, by the source's call; ? = inconclusive; . = not tested or not shown; [ ] = remark or other dose. Unless noted, calls follow the shape of the dose curve; as a rule, active = well fitted curve in the direction sought with a large enough effect; inconclusive = small, poorly fitted or top-dose-only effect, or another doubt; inactive = no such curve, though single readings can be large; an effect the other way counts as inactive or inconclusive. % is scaled to controls: 0 for no effect and ±100 for the full control effect.

SMILES | RE007 growth inh | Sm TGR inh | HCMV antiviral | FBPA Giardia inh | FMDV inh | Tb PYK inh
COc1ccc(S(=O)(=O)NCC(c2ccco2)S(=O)(=O)c2cccs2)cc1OC (configuration not stated) | . | 0.28µM* | 23 | . | 57% | -5%
CCOc1ccc(C(=O)Cn2c(=O)n3nc(CCn4nc(C)cc4C)nc3c3cc(OC)c(OC)cc32)cc1 | . | -4% | 7 | . | -7% | -5%
CN(C)c1ccc(C(C[N+](=O)[O-])c2c(N)n(C)c(=O)n(C)c2=O)c(F)c1C#N (configuration not stated) | ? | -3% | . | -1% | 35µM* | -5%
COc1ccc(Nc2nc3c(S(=O)(=O)c4ccc(C)cc4)nnn3c3ccsc23)cc1Cl | . | -29% | -1 | . | -15% | 1%
O=C(N/C=N/OCc1ccc(Cl)cc1Cl)NOCc1c(Cl)cccc1Cl | 1% | 0% | -32 | -7% | ? | -2%
C/C(=N\NC(=S)Nc1ccc(C)c(C)c1)c1ccc(N2CCOCC2)cc1 | -6% | -3% | -61* | 0% | -13% | 5%
COc1ccc2sc(N(CCCN(C)C)C(=O)c3ccc(S(=O)(=O)N4CCCC4)cc3)nc2c1 | -5% | -1% | 15 | . | -12% | 5%
COc1ccc(S(=O)(=O)N(C(=O)c2ccncc2)c2ccc3oc(C)c(C(C)=O)c3c2)cc1 | . | -29% | ? | . | -15% | -3%
Cc1cccc(NC(=O)CNC(=O)Cc2ccc(S(=O)(=O)N3CCOCC3)s2)c1C | 14% | -22% | -104* | . | -3% | -6%
CCOc1ccccc1NS(=O)(=O)c1c(C)nc2sccn2c1=O | . | 0% | 24 | . | 5% | 2%
Cc1cc(C(F)(F)F)c(C#N)c(SCC(=O)Nc2nc3ccccc3s2)n1 | -10% | -3% | -60* | -2% | ? | -2%
COc1ccc(NC(=O)CSC2CC(=O)N(c3ccc4c(c3)OCCO4)C2=O)cc1 (configuration not stated) | 18% | 45µM* | -24 | 0% | 5% | -2%
COc1cc(C2C=C(C(=O)O)Nc3ncnn32)ccc1O (configuration not stated) | . | 2% | -14 | . | -16% | 4%
COc1ccc(-c2oc3ncnc(NCCCN(C)C)c3c2-c2ccc(OC)cc2)cc1 | 16% | 8% | -84* | 0% | ? | 1%
OC(c1ccccc1)(c1nc(/C=C/c2ccccc2)cs1)C(F)(F)F (configuration not stated) | 5%[18.4 µM] | . | -61* | . | 14% | -8%
S=C(NCCSCc1c(Cl)cccc1Cl)Nc1ccccc1 | -27% | -24% | ? | -2% | 18% | 6%
CCN1CCN(c2ccc(S(=O)(=O)N3CCCCC3)cc2NC(=O)/C=C/c2ccc([N+](=O)[O-])cc2)CC1 | -13% | 6% | -19 | . | ? | 0%
CC(=O)OCC(NC(=O)C(CCCCNC(=O)OCc1ccccc1)NC(=O)OC(C)(C)C)C1OC(n2ccc(=O)[nH]c2=O)C(OC(C)=O)C1OC(C)=O (configuration not stated) | . | . | . | 8% | . | .
COc1cccc(CNC(=O)Cn2c(=O)c3cccn3c3ccccc32)c1 | -15% | -1% | -66* | . | -11% | 3%
C=C(C)COc1ccc(-c2[nH]ncc2-c2ccc(OC)cc2)c(O)c1 | -1% | 8% | -70* | -8% | -13% | 2%
O=C(Nc1ccc2c(c1)OCO2)c1csc([C@H]2C[C@H](O)[C@@H](CO)O2)n1 | -12%[18.4 µM] | . | -97* | . | -3% | 3%
Cc1ccc(NC(=O)N(Cc2ccc3c(c2)OCO3)C2CCN(Cc3ccccc3)CC2)cc1Cl | . | 8% | -71* | . | -15% | 2%
COc1cc(N2CCC(N3CCN(C)CC3)CC2)ccc1Nc1ncc(Cl)c(Nc2ccccc2S(=O)(=O)C(C)C)n1 | . | . | . | . | . | -24%
CSc1nn(Cc2ccc(Br)cc2)c(N(C(C)=O)C(C)=O)c1S(=O)(=O)c1ccccc1 | . | -19% | ? | . | -26% | -7%
COCc1ccc(CN2Cc3ccccc3OC(c3ccccc3F)C2)o1 (configuration not stated) | . | . | . | . | 2% | .
SMILES | RE007 growth inh | Sm TGR inh | HCMV antiviral | FBPA Giardia inh | FMDV inh | Tb PYK inh
CO[C@H]1/C=C\C=C(\C)C(=O)NC2=CC(=O)C(NCCN(C)C)=C(C[C@@H](C)C[C@H](OC)[C@H](O)[C@@H](C)/C=C(/C)[C@@H]1OC(N)=O)C2=O | . | . | . | . | . | 4%
CCn1nc(-c2ccccc2)nc2c(=O)n(C)c(=O)nc1-2 | 25µM* | ? | . | ? | 1.8µM* | -5%
C#CCNC(=O)C1=C[C@@H](C2CCCCC2)C[C@@H](OCCCCO)O1 | 22% | 13µM* | -15 | -29% | 6% | 1%
C=CS(=O)(=O)N[C@@H](CSSC[C@H](NS(=O)(=O)C=C)C(=O)OC)C(=O)OC | . | . | -25 | . | . | .
O=C(Nc1ccc2c(c1)CCCN2C(=O)c1cccs1)c1ccccc1C(F)(F)F | . | 2% | -71* | . | -28% | -9%
COc1cccc(CNS(=O)(=O)c2cc3[nH]c(=O)c(=O)[nH]c3cc2C)c1 | . | -5% | 12 | . | -2% | 3%
CCOc1ccc(C2CC(c3c(O)c4ccccc4oc3=O)=NN2c2ccccc2)cc1OC (configuration not stated) | 18% | -28% | -78* | ? | -7% | -11%
CCC1CCCCN1S(=O)(=O)c1cc2c3c(c1)CC(=O)N3CCC2 (configuration not stated) | . | 8% | -1 | . | 22% | 3%
O=C(NNC(=S)Nc1ccc(Br)cc1Cl)c1ccncc1 | -8% | -21% | 39 | 20% | 46% | -8%
O=C(O)c1cccc2nc3ccccc3nc12 | ? | -4% | -63* | -7% | -8% | -1%
COc1cc(C2C3=C(Nc4ncnn42)c2ccccc2CC3)cc(OC)c1OC (configuration not stated) | 0% | ? | -89* | -26% | 8% | 5%
CC(C)CNC(=O)c1cn(C2CCN(Cc3nc4ccccc4s3)CC2)nn1 | . | . | . | . | -10% | .
O=C1CC(c2ccccc2)Cc2[nH]c(=O)c(-c3nc(-c4ccc(Cl)c(Cl)c4)cs3)cc21 (configuration not stated) | . | 1% | 11 | . | 1% | 3%
CCOC(=O)c1cc(-c2ccccc2)n(-c2cccc(C(=O)Nc3ccc(OCC)cc3)c2)c1C | . | 10% | -11 | . | -11% | 2%
Oc1ccc2c3c1OC1C(O)C=CC4[C@@H](C2)NCC[C@]314 (some centres not stated) | . | . | . | . | . | -7%[157 µM]
COc1ccc(/C=C/C(=O)c2cc(F)ccc2OC(=O)c2ccccc2C)cc1OC | 4% | -6% | -86* | 0% | 25µM* | -7%

Source: PubChem BioAssay
